The list is not random: actives were taken first. Their share in the collection is about 2.1%.
TDP43 rescue: inhibitors of TDP-43 toxicity in yeast; Potency, µM (highest dose often 46.1 µM), inactives show at the highest dose growth rescue (activation), most hits filed as activators; TDP-43 expressing yeast growth rescue, BacTiter-Glo, 24 h; 410,000 compounds, 1.8% hits; AID 652104; note: % of control where 0% means no effect; nearly all actives have a fitted effect of over 50% in size
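Readout is BacTiter-Glo luminescence of cell growth, so inhibitors register as activators. TDP-43-expressing yeast at OD600=0.02 in galactose medium, after raffinose pregrowth to mid-log, were incubated with compound for 24 hr at 30 deg C.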
Abeta yeast res: compounds reversing amyloid beta toxicity in yeast; yeast expressing A-beta42, growth rescue, OD600, 48 h; response scale: 0% DMSO, 100% iron-clioquinol control; Potency, µM (top dose mostly 46.1 µM), usual class: activators; 410,000 compounds, 0.063% hits; note: nearly all actives have a fitted effect of over 55% in size
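Growth rescue measured by 600 nm absorbance after 48 h yeast culture at 30 C with compound. Values normalized between DMSO and an equimolar ferric chloride plus clioquinol control.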
aSyn yeast inh: rescues yeast growth from alpha-synuclein toxicity; Yeast expressing alpha-synuclein, growth rescue, BacTiter-Glo, 24 h; Potency, µM (doses to about 46.1 µM), for the others: at the top dose growth rescue (activation), usual class: activators; 370,000 compounds, 0.14% hits; note: % of control where 0% means no effect; nearly all actives have a fitted effect of over 65% in size
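Readout is rescue of growth in alpha-synuclein-expressing yeast, so inhibitors of toxicity appear as activators. Growth after 24 hr at 30 deg C in galactose medium is quantified by luminescence.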
FUS suppressor: suppressors of FUS proteinopathy in yeast; S. cerevisiae FUS-expressing, growth rescue, OD600, 24 h; Potency, µM (doses to about 76.6 µM), hits mostly activators; 390,000 compounds, 0.24% hits;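 note: plate controls were DMSO vehicle for no effect and reference control for full effect; nearly all actives have a fitted effect of over 55% in size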
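FUS-expressing yeast, raffinose-pregrown, induced in 2% galactose minimal medium at OD 0.005; compounds in a dilution series, 24hr at 30C. Growth restoration read as absorbance at 600 nm. CP55940 positive control, DMSO negative.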
* marks the source's active call; other numbers are inactive results; i = inactive; ? = inconclusive; / = no result shown; ! = repeats disagree; [ ] = another dose, or the depositor's remark. Calls come from the whole dose curve; as a rule, active = well fitted curve in the direction sought with a large enough effect; inconclusive = small, poorly fitted or top-dose-only effect, or another doubt; inactive = no such curve, though single readings can be large; an effect the other way counts as inactive or inconclusive. Potency is the fitted concentration of half-maximal effect.

SMILES	TDP43 rescue	Abeta yeast res	aSyn yeast inh	FUS suppressor
COc1ccc(-c2ccc(CN3C(C(C)C)C(=O)N(Cc4cn(CCC5OCCO5)nn4)CCS3(=O)=O)cc2)cc1OC (stereo not given)	0%	i	-1%	?
Cc1ccccc1NC(=S)c1nc2ccccc2[nH]1	18µM*	?	15%	i
COc1ccc(OC)c(C(=O)c2coc3ccc(OC(C)=O)cc23)c1	-15%[0.397 µM]	i	19%	i
COC(=O)c1ccc2nc(-c3cccc(Cl)c3)c(Cc3ccccc3OC)n2c1	35µM*	i	-1%	i
COc1ccc(Nc2ncnc3c2cnn3Cc2ccccc2)cc1OC	-22%	i	-8%	i
O=[N+]([O-])c1cccc(NC(=S)N2CCc3ccccc32)c1	13µM*	?	2%	i
Cc1ccc2oc(-c3ccc(C)c(NC(=O)COc4ccc(Cl)cc4C)c3)nc2c1	/	/	-3%	/
CCc1ccc(Oc2c(C(F)(F)F)oc3c(CN4CCC(C)CC4)c(O)ccc3c2=O)cc1	23%	i	3%	i
C[C@@H]1N[C@H]2N(C1=O)c1ccccc1[C@@]21C[C@@H]2C(=O)N[C@](C)(O1)c1nc3ccccc3c(=O)n12	/	/	/	i
COCCNC(=O)CCCn1c(SCc2ccccc2Cl)nc2c(sc3ccccc32)c1=O	1%	i	/	i
O=C(Nc1ccccc1Cl)N1CCCN(c2nc(-c3ccccc3)ns2)CC1	0%	i	16%	i
O=C(OCCCOc1ccc(F)cc1)c1ccc(O)cc1O	13µM*	i	-11%	i
CCn1nc(C)c(/C=N/NC(=O)c2ccc3c(c2)c(C)c(C)n3Cc2ccccc2)c1C	5%	i	2%	11µM*
CNC(=O)c1c(NC(=O)c2ccc(N3C(=O)CCC3=O)cc2)sc2c1CCCC2	8%	i	-12%	?
COc1ccc(-c2cn3c(n2)sc2cc(C(=O)Nc4cc(Cl)ccc4C)ccc23)cc1	14%	i	/	i
COc1cc(-c2nc(Cn3nnc(C(=O)Nc4cc(C)cc(C)c4)c3C)c(C)o2)cc(OC)c1OC	-5%	i	/	i
CCOCCOC(=O)c1ccc(NC(=O)/C=C/c2ccc(OC)c(OC)c2)cc1	11%	i	/	i
O=C(Nc1ccc2c(c1)OCCO2)c1cccc(Br)c1	23%	i	-30%	i
Cc1ccc(S(=O)(=O)N2CCN(c3nc(-n4cncn4)nc4ccccc34)CC2)cc1	/	/	4%	/
c1ccc(-c2ccc3[nH]ccc3c2)cc1	13µM*	i	-27%	i
CCc1ccc(NC(=O)c2cc(C)nn2-c2ccccc2)cc1	16µM*	i	-1%	i
Fc1ccc(C(NCCc2ccccc2)c2nnc(-c3ccccc3Cl)o2)cc1 (stereo not given)	29%	i	/	i
CCOC(=O)c1c(NC(C)=O)c2c3c(sc2n1Cc1nc(-c2ccc(Cl)cc2)oc1C)CCCC3	12%	i	/	i
CCOC(=O)CCSc1nc2c(c(C(F)(F)F)c1C#N)CCC2	13µM*	i	8%	i
CCOC(=O)/C(C#N)=C1/SC(C)C(=O)N1c1ccc(Br)cc1 (stereo not given)	0%	i	0%	22µM*
SMILES	TDP43 rescue	Abeta yeast res	aSyn yeast inh	FUS suppressor
COc1ccccc1C(=O)N1CCN(c2nc3cc(C)c(C)cc3cc2C#N)CC1	?	i	19%	?
N/C(=N\OC(=O)c1ccncc1)c1cccc([N+](=O)[O-])c1	?	i	5%	i
COc1ccc2c(c1)C1=NN(/C(C)=C/C(C)=O)C(c3ccc(F)cc3)C1CC2 (stereo not given)	22µM*	i	7%	/
CCOC(=O)[C@H]1[C@H]2COc3ccc(Br)cc3[C@@H]2N2C(=O)c3ccc(F)cc3NC(=O)[C@@]12C	4%	i	-10%	i
CCOC(=O)c1cnc2c(ccc3ccccc32)c1Nc1ccccc1O	7%	i	2%	i
CCOC(=O)c1cc(-c2ccccc2)n(-c2cccc(C(=O)N(C)c3ccc(C)cc3)c2)c1C	9%	i	/	?
CN(Cc1ccccc1)C(=O)CSc1nc(-c2ccc(F)cc2)cc(C(F)(F)F)n1	-8%	i	/	i
Cc1ccc(CNC(=O)CCS(=O)(=O)c2cc3c(cc2Br)CCN3C(=O)C2CC2)o1	/	/	/	i
Cc1ccc(N2C(=O)c3ccccc3C2Nc2ccc(S(=O)(=O)N3CCCCC3)cc2)nc1 (stereo not given)	?	i	0%	35µM*
Cn1nnc2c(NCc3ccccc3Cl)ncnc21	?	i	/	i
CO[C@H]1/C=C\O[C@@]2(C)Oc3c(C)c(O)c4c(O)c(c(C=NN5CCN(C6CCCC6)CC5)c(O)c4c3C2=O)NC(=O)C(C)=CC=C[C@H](C)[C@H](O)[C@@H](C)[C@@H](O)[C@@H](C)[C@H](OC(C)=O)[C@H]1C	/	/	-5%	/
Cc1cc(Nc2ccc(C)c(Cl)c2)n2nc(-c3ccccc3)nc2n1	9%	i	/	i
CNC(=O)c1cc2c(ccc3ccccc32)o1	?	i	11µM*	i
C=CCn1cnc2c(nnn2-c2cc(C)cc(C)c2)c1=O	11µM*	i	2%	i
Cc1ccc(NC(=O)N2CC3CCCN3c3ccccc32)cc1C (stereo not given)	20µM*	i	/	i
CCc1ccc(OC(=O)CN2C(=O)c3ccccc3C2=O)cc1	16µM*	i	12%	i
O=C(NCc1ccc(C(F)(F)F)cc1)c1ccc(-c2ccc(F)c(F)c2)c2ccoc12	-3%	i	9%	i
CCCCCCCCN1C(=O)[C@H](CC(=O)N2CCN(C(=O)OCC)CC2)C[C@@]2(C(=O)OCC)CCCC=C12	25µM*	i	0%	?
O=c1c2sc(-c3ccccc3)cc2nc2n1CCC2	13µM*	i	?	i
Cc1nc2ccc(S(=O)(=O)N(C)CC(=O)Nc3ccc(C(C)C)cc3)cc2s1	10%	i	/	i
COc1cccc(Cn2c(=O)n(CC3CCC(C(=O)N4CCCCC4)CC3)c(=O)c3sccc32)c1 (stereo not given)	?	i	/	20µM*
Cc1cccc(-n2cnc3cc(C(=O)N4CCc5ccccc54)ccc32)c1	13µM*	i	24%	/
COc1ccc(-c2coc3c(C(=O)NCC4CCOCC4)cccc23)c(C)c1	?	i	-26%	?
O=C(N/N=C/c1c(O)ccc2ccccc12)c1cccnc1	-23%	i	-1%	i
CNC(=O)NC(=O)CSc1cccc(C(F)(F)F)c1	11%	i	-3%	i
SMILES	TDP43 rescue	Abeta yeast res	aSyn yeast inh	FUS suppressor
CC(C)(C)c1ccc(C(=O)NCC(c2cccs2)S(=O)(=O)c2ccc(F)cc2)cc1 (stereo not given)	?	i	/	35µM*
CCOc1ccc(-n2c(C)cc(C(=O)CCl)c2C)cc1	8.9µM*	i	-22%	i
Cc1cc(Oc2ccc(-c3ccccc3)cc2)n2ncnc2n1	18µM*	i	13%	i
COc1cc(C=CC(=O)c2ccccc2)cc(OC)c1OC	14µM*	i	?	i
Oc1cccc(-c2csc(C(O)(c3ccccc3)C(F)(F)F)n2)c1 (stereo not given)	22µM*	i	?	i
Cc1ccccc1Nc1nc2ccccc2s1	20µM*	i	-1%	/
Cc1csc2nc(COc3ccc(NC(=O)COc4ccccc4F)cc3)cc(=O)n12	14%	i	/	i
COc1ccc(OCC(=O)Nc2ccc(-c3nc4cc(C)cc(C)c4o3)cc2)cc1	1%	i	/	i
